Results reported in PubChem BioAssay (NCATS).
Results filed as inconclusive are left out. A call without a number means that no potency is given here. Unmarked numbers belong to inactive results. Activity calls are given as the source filed them. Calls come from the whole dose curve; as a rule, active = well fitted curve in the direction sought with a large enough effect; inconclusive = small, poorly fitted or top-dose-only effect, or another doubt; inactive = no such curve, though single readings can be large; an effect the other way counts as inactive or inconclusive.

Tests used:
[1] = qHTS of pediatric cancer cell lines to identify multiple opportunities for drug repurposing: Primary screen for Rh30 cells (AID 1347107); note: series mostly up to about 46 µM; nearly all actives have a fitted effect of over 75% in size
Summary of the method: (§1)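 Cells (500-1,000/well) in growth media were settled 5 h at 37 degrees C, then given compounds for 48 h. Viability was read as CellTiter-Glo luminescence. Primary runs used MIPE at 11 points (0.78 nM-46 µM) and NPC at 8 points (0.59 nM-46 µM); follow-ups used 11 points.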

[2] = qHTS of pediatric cancer cell lines to identify multiple opportunities for drug repurposing: Primary screen for Rh41 cells (AID 1347108);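 note: series mostly up to about 46 µM; luminescence drop marks cytotoxic hits; nearly all actives have a fitted effect of over 70% in size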
Summary of the method: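 Quantitative HTS format: each compound titrated (MIPE 11 points from 0.78 nM, NPC 8 points from 0.59 nM) onto cells plated 5 hours earlier. After 48 h at 37 degrees C, CellTiter-Glo luminescence was recorded.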

[3] = qHTS of pediatric cancer cell lines to identify multiple opportunities for drug repurposing: Confirmatory screen for NB1643 cells (AID 1347109); note: nearly all actives have a fitted effect of over 45% in size
Summary of the method: as §1

[4] = qHTS of pediatric cancer cell lines to identify multiple opportunities for drug repurposing: Confirmatory screen for SK-N-MC cells (AID 1347111);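 note: cells exposed to compound for 48 h before the readout; nearly all actives have a fitted effect of over 70% in size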
Summary of the method: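 Metabolically active cells were quantified by ATP-dependent luminescence (CellTiter-Glo, 15 min at room temperature) following 48 h treatment. Cells had been plated at 500-1,000 per well and settled for 5 h beforehand.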

[5] = qHTS of pediatric cancer cell lines to identify multiple opportunities for drug repurposing: Confirmatory screen for BT-12 cells (AID 1347112); note: nearly all actives have a fitted effect of over 55% in size
Excerpt: (§2) Drug repurposing or repositioning has been offered as a strategy for drug development in oncology programs. This approach has special potential for childhood cancers and other rare or orphan diseases, where the expected return on new drug development has been a disincentive to pharmaceuticals.
(§3) In this project we exploit the poly-pharmacology of drugs to discover new indications via phenotypic screening of a panel of 19 well-characterized cell lines derived from solid tumors seen in children and adolescents. The goal is to identify approved drugs with previously unrecognized anticancer properties that has the potential to reveal new mechanisms and biological processes involved in carcinogenesis or drug resistance. We employed a titration-based paradigm (quantitative high-throughput screening or qHTS), where all compounds were tested at multiple concentrations for their effect on cell viability. Concentration-response curves (CRCs) were derived directly from the primary screen, and both potency and efficacy values were used to identify compounds with robust bioactivity profiles. We screened the NIH Chemical Genomics Center (NCGC) Pharmaceutical Collection (NPC) and Mechanism Interrogation Plate (MIPE) small molecule collections of approved and investigational compounds against these cell lines; and measured metabolically active cells after 48 hours of compound treatment as a proxy for cell viability.
(§4) Assay Submitter: Nathalia J. Martinez, National Center for Advancing Translational Sciences, National Institutes of Health, Rockville, MD, USA; email: natalia.martinez@nih.gov
(§5) [1] Shen, M et al. Quantitative high-throughput phenotypic screening of pediatric cancer cell lines identifies multiple opportunities for drug repurposing. Oncotarget 2017 Dec 19;9(4):4758-4772. PMID 29435139.
(§6) The cells were obtained from University of North Carolina (UNC), Pediatric Preclinical Testing Program (PPT), and Coriell Institute (CI).
(§7) qHTS cell viability assay:
(§8) Cells were assayed in growth media at a density of 500-1,000 cells/well. Five microliters of cells were dispensed into 1,536-well, white, solid-bottom, TC-treated plates (Greiner Bio One) using a multidrop dispenser and incubated at 37 degrees C, 5% CO2, under a humidified atmosphere for 5 hours. Twenty-three nanoliters of compounds and controls (neutral control DMSO or positive control bortezomib at final concentration of 2.3 µM) were subsequently transferred by Kalypsys pintool. For primary screens, the MIPE collection was tested at 11-point dilutions (final concentrations range from 0.78 nM to 46 µM) and the NPC collection at 8-point dilutions (final concentrations range from 0.59 nM to 46 µM). Compounds tested in follow-up screens were assayed at 11-point dilutions. Cells were incubated for 48 hours, followed by addition of 3 µL of CellTiter-Glo (Promega). After a 15 min incubation at room temperature, samples were analyzed for luminescence intensity using a ViewLux High-throughput CCD imager equipped with clear filters.

[6] = qHTS of pediatric cancer cell lines to identify multiple opportunities for drug repurposing: Confirmatory screen for DAOY cells (AID 1347114); note: nearly all actives have a fitted effect of over 65% in size
Excerpt: as §2, §3, §4, §5, §6, §7
as §8, with “uL” for “µL”

[7] = qHTS of pediatric cancer cell lines to identify multiple opportunities for drug repurposing: Confirmatory screen for SJ-GBM2 cells (AID 1347116); note: nearly all actives have a fitted effect of over 60% in size
Summary of the method: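 Viability measured as metabolically active cells via CellTiter-Glo luminescence following 48 hours of compound exposure, 11-point dilutions in confirmatory testing. 500-1,000 cells/well plated 5 hours before dosing; controls were DMSO and 2.3 µM bortezomib.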

[8] = qHTS of pediatric cancer cell lines to identify multiple opportunities for drug repurposing: Confirmatory screen for A673 cells (AID 1347110);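 note: cells exposed to compound for 48 h before the viability read; nearly all actives have a fitted effect of over 65% in size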
Summary of the method: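 A673 cells seeded at 500-1,000 cells/well, rested 5 h, then dosed; primary MIPE 11-point (0.78 nM to 46 µM), NPC (0.59 nM to 46 µM); confirmatory 11-point. CellTiter-Glo luminescence after 48 h.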

[9] = qHTS of pediatric cancer cell lines to identify multiple opportunities for drug repurposing: Confirmatory screen for LAN-5 cells (AID 1347113); note: nearly all actives have a fitted effect of over 65% in size
Summary of the method: as §1

[10] = qHTS of pediatric cancer cell lines to identify multiple opportunities for drug repurposing: Confirmatory screen for NB-EBc1 cells (AID 1347115);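 note: cells exposed to compound for 48 h before the viability read; nearly all actives have a fitted effect of over 45% in size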
Summary of the method: as §1

Which outcome [1] does the source give for Cc1ncc([N+](=O)[O-])n1CC(O)CCl (centres undefined) here?
Its outcome is “inactive”.

What about the Potency [2] of the same compound?
The Potency was “inactive”.

Which outcome [1] does the source give for CC(=O)NC(Cc1ccccc1)C(=O)O (centres undefined) here?
Its outcome is “inactive”.

And the Potency [2]?
The Potency was “inactive”.

For C[C@]12C[C@H](O)[C@H]3[C@@H](CCC4=CC(=O)CC[C@@]43C)[C@@H]1CC[C@@H]2C(=O)CO, which outcome [1] is on record?
Its outcome is “inactive”.

And the Potency [2]?
The Potency was “inactive”.

For N[C@@H](CSCCCO)C(=O)O, which outcome [1] is on record?
Its outcome is “inactive”.

And the Potency [2]?
The Potency was “inactive”.

With O=C(Oc1ccccc1C(=O)O)c1ccccc1O as the compound, how does the outcome [1] read?
Its outcome is “inactive”.

And the Potency [2]?
Its Potency is “inactive”.

With CCOC(=O)c1ccc(O)cc1 as the compound, how does the outcome [1] read?
The outcome was “inactive”.

What about the Potency [2] of the same compound?
The Potency was “inactive”.

Which outcome [1] does the source give for O=C1NC(=O)[C@@]2(CCOc3ccc(F)cc32)N1 here?
Its outcome is “inactive”.

And the Potency [2]?
The Potency was “inactive”.

Which outcome [1] does the source give for CCCc1c(OCCCCc2nn[nH]n2)ccc(C(C)=O)c1O here?
Its outcome is “inactive”.

What about the Potency [2] of the same compound?
The Potency was “inactive”.

What does the source list for NC(=O)c1ncn([C@@H]2O[C@H](CO)[C@@H](O)[C@H]2O)c1N?
outcome [1]: inactive; Potency [2]: inactive

Which results are given for CC(C)(C)C(=O)C(Oc1ccc(Cl)cc1)n1ccnc1 (centres undefined)?
outcome [1]: inactive; Potency [2]: inactive

With COC(=O)C1=C(C)NC(C)=C(C(=O)OC)C1c1ccccc1[N+](=O)[O-] as the compound, how does the outcome [1] read?
Its outcome is “inactive”.

And the Potency [2]?
The Potency was “inactive”.

Which results are given for c1ccc(CN(CC2=NCCN2)c2ccccc2)cc1?
outcome [1]: inactive; Potency [2]: inactive

Which outcome [1] does the source give for O=C(CCCN1CCN(c2ccccn2)CC1)c1ccc(F)cc1 here?
Its outcome is “inactive”.

And the Potency [2]?
Its Potency is “inactive”.

Which outcome [1] does the source give for O=C(O)[C@H](O)c1ccccc1 here?
The outcome was “inactive”.

What about the Potency [2] of the same compound?
Its Potency is “inactive”.

Which activity change, negative = cytotoxic [1] does the source give for NCCNCCNCCNCCN here?
The activity change, negative = cytotoxic was 7.05% [at 9.22 µM].

What about the activity change, negative = cytotoxic [2] of the same compound?
The activity change, negative = cytotoxic was 10.3% [at 9.22 µM].

With Cc1ncc(COP(=O)(O)O)c(C=O)c1O as the compound, how does the outcome [1] read?
The outcome was “inactive”.

And the Potency [2]?
The Potency was “inactive”.

For CC(COc1ccccc1)NC(C)C(O)c1ccc(O)cc1 (centres undefined), which outcome [1] is on record?
The outcome was “inactive”.

What about the Potency [2] of the same compound?
The Potency was “inactive”.

With CN(C)CCCN1c2ccccc2CCc2ccccc21 as the compound, how does the outcome [1] read?
The outcome was “inactive”.

What about the Potency [2] of the same compound?
The Potency was “inactive”.

Which outcome [1] does the source give for C[C@H]1O[C@H](O[C@H]2[C@H](O)[C@@H](O)[C@@H](O[C@H]3[C@H](O)[C@@H](O)[C@H](O)O[C@@H]3CO)O[C@@H]2CO)[C@H](O)[C@@H](O)[C@@H]1N[C@H]1C=C(CO)[C@@H](O)[C@H](O)[C@H]1O here?
Its outcome is “inactive”.

And the Potency [2]?
Its Potency is “inactive”.

What does the source list for C[C@]12CC[C@@H]3c4ccc(O)cc4CC[C@H]3[C@@H]1CCC2=O?
outcome [1]: inactive; Potency [2]: inactive

For C=Cc1c(C)c2cc3[nH]c(cc4nc(cc5nc(cc1[nH]2)C(C)=C5CCC(=O)O)C(CCC(=O)O)=C4C)c(C)c3C=C, which outcome [1] is on record?
Its outcome is “inactive”.

What about the Potency [2] of the same compound?
Its Potency is “inactive”.

For C[C@H]1O[C@@H](n2cc(F)c(=O)[nH]c2=O)[C@H](O)[C@@H]1O, which outcome [1] is on record?
Its outcome is “inactive”.

What about the Potency [2] of the same compound?
The Potency was “inactive”.

What does the source list for COc1ccc(Cl)cc1C(=O)NCCc1ccc(S(=O)(=O)NC(=O)NC2CCCCC2)cc1?
outcome [1]: inactive; Potency [2]: inactive

For OCC(CO)N[C@H]1C[C@](O)(CO)[C@@H](O)[C@H](O)[C@H]1O, which outcome [1] is on record?
Its outcome is “inactive”.

And the Potency [2]?
The Potency was “inactive”.

What does the source list for COc1cc(C(=O)N2CCOCC2)cc(OC)c1OC?
outcome [1]: inactive; Potency [2]: inactive

With Cc1cc(C(C#N)c2ccc(Cl)cc2)c(Cl)cc1NC(=O)c1cc(I)cc(I)c1O (centres undefined) as the compound, how does the Potency [2] read?
The Potency was “inactive”.

Which outcome [1] does the source give for CCCCCCCCCCCCCCCC(=O)NCCO here?
The outcome was “inactive”.

What about the Potency [2] of the same compound?
Its Potency is “inactive”.

For O=C(O)c1ccccc1O, which outcome [1] is on record?
Its outcome is “inactive”.

What about the Potency [2] of the same compound?
Its Potency is “inactive”.

For CN(N=O)C(=O)N[C@@H]1[C@@H](O)[C@H](O)[C@@H](CO)O[C@@H]1O, which outcome [1] is on record?
The outcome was “inactive”.

And the Potency [2]?
Its Potency is “inactive”.

Which outcome [1] does the source give for Nc1ccc(S(=O)(=O)Nc2ccc(Cl)nn2)cc1 here?
Its outcome is “inactive”.

And the Potency [2]?
The Potency was “inactive”.

What does the source list for CC(CN(C)C)CN1c2ccccc2CCc2ccccc21 (centres undefined)?
outcome [1]: inactive; Potency [2]: inactive

With CC(=O)Oc1c(C)c(C)c2c(c1C)CC[C@@](C)(CCC[C@H](C)CCC[C@H](C)CCCC(C)C)O2 as the compound, how does the outcome [1] read?
The outcome was “inactive”.

And the Potency [2]?
The Potency was “inactive”.

What does the source list for CC1=C(/C=C/C(C)=C/C=C/C(C)=C/C(=O)O)C(C)(C)CCC1?
outcome [1]: inactive; Potency [2]: inactive

For O=C1c2c(O)cccc2Cc2cccc(O)c21, which outcome [1] is on record?
The outcome was “inactive”.

What about the Potency [2] of the same compound?
The Potency was “inactive”.

With Cc1cccc(Nc2cc(Cl)nc(SCC(=O)O)n2)c1C as the compound, how does the outcome [1] read?
The outcome was “inactive”.

What about the Potency [2] of the same compound?
The Potency was “inactive”.

Which outcome [1] does the source give for Cc1cc2nc3c(=O)[nH]c(=O)nc-3n(C[C@H](O)[C@H](O)[C@H](O)CO)c2cc1C here?
Its outcome is “inactive”.

What about the Potency [2] of the same compound?
The Potency was “inactive”.

Which results are given for CCN(CC)C(C)CN1c2ccccc2Sc2ccccc21 (centres undefined)?
outcome [1]: inactive; Potency [2]: inactive

Which results are given for C[C@](N)(Cc1ccc(O)cc1)C(=O)O?
activity change, negative = cytotoxic [1]: -4.89% [at 4.84 µM]; activity change, negative = cytotoxic [2]: -37.3% [at 4.84 µM]; activity change, negative = cytotoxic [3]: 4.45% [at 5.01 µM]; activity change, negative = cytotoxic [4]: 6.85% [at 5.01 µM]; activity change, negative = cytotoxic [5]: -3.72% [at 5.01 µM]; activity change, negative = cytotoxic [6]: 9.36% [at 5.01 µM]; activity change, negative = cytotoxic [7]: 8.57% [at 5.01 µM]

For CC/C=C(\C(=O)N[C@@H]1C(=O)N2C(C(=O)OCOC(=O)C(C)(C)C)=C(COC(N)=O)CS[C@H]12)c1csc(N)n1, which outcome [1] is on record?
Its outcome is “inactive”.

And the Potency [2]?
Its Potency is “inactive”.

Which results are given for CCCCN(CCCC)CC(O)c1cc(Cl)cc2c1-c1ccc(Cl)cc1/C2=C/c1ccc(Cl)cc1 (centres undefined)?
outcome [1]: inactive; Potency [2]: inactive

Which outcome [1] does the source give for O=C1N=C(O)CN1/N=C/c1ccc(-c2ccc([N+](=O)[O-])cc2)o1 here?
Its outcome is “inactive”.

And the Potency [3]?
Its Potency is “inactive”.

What about the Potency [8] of the same compound?
Its Potency is “inactive”.

And the Potency [4]?
Its Potency is “inactive”.

What about the Potency [5] of the same compound?
The Potency was “inactive”.

What about the Potency [9] of the same compound?
The Potency was “inactive”.

What about the Potency [10] of the same compound?
The Potency was “inactive”.

What about the Potency [7] of the same compound?
Its Potency is “inactive”.

Which results are given for [O-][n+]1cccc(CO)c1?
outcome [1]: inactive; Potency [2]: inactive
